Measurements from PubChem BioAssay (Tox21).
“And” between values parts separate entries of the source, which are not always exact repeats. Equal values may be shown once. Inconclusive results are not listed. A call without a number means that no potency is given here. The source made the active and inactive calls. The call rests on the fitted dose curve; in most records, active means well fitted activation curve with a large enough effect in the repeat runs; inconclusive means weak or mixed curves; inactive means flat fitted curve, though single readings scatter.
Potency means the concentration at half of the fitted maximal effect.

Assay: A CellTox Green Cytotoxicity Assay to monitor cytotoxicity in HEK293 cells - 24 hour (AID 1224875); further: nearly all actives have a fitted effect of over 45% in size
Conditions: CellTox Green fluorescence; series mostly up to 76.8 µM
Text: National Center for Advancing Translational Sciences [NCATS]
NIH Chemical Genomics Center [NCGC]
U.S. Environmental Protection Agency [EPA]
National Institutes of Environmental Health Sciences [NIEHS]
National Toxicology Program [NTP]
Cell-based models are critical for drug discovery. Determining the natural cytotoxic effects resulting from test compounds is an essential research activity. A CellTox Green Cytotoxicity Assay to monitor cytotoxicity in real time of continues cell culture during 40 hours of the compound treatment was used to screen Tox21 10K library compounds in Hek293 cells. CellTox Green Cytotoxicity Assay is a nonlytic, homogeneous, biofluorescent method to measure cytotoxicity in cell culture after experimental manipulation. The assay system uses a proprietary asymmetric cyanine dye that is excluded from viable cells but preferentially stains the dead cell's DNA. […] Viable cells produce no appreciable increases in fluorescence. Therefore, the fluorescence signal produced by the binding interaction with dead cell DNA is proportional to cytotoxicity.
The mixture of Hek293 cell suspension and reagents were dispensed at 600cells/6 ul/well in 1536-well tissue culture treated black solid bottom plates using a Multidrop dispenser. After the assay plates were incubated at a 37 C/5% CO2 incubator for 5 hours, 23 nL of compounds dissolved in DMSO, positive and negative controls was transferred to the assay plate by a pintool work station. The plates were incubated at 37 C for 40 hours. The fluorescence intensity were measured at 0h, 8h, 16h, 24h, 32h and 40h time points using ViewLux plate reader during compound treatment.
For `O=S1(=O)OC(c2ccc(O)cc2)(c2ccc(O)cc2)c2ccccc21`, the Potency was “inactive”.
With `Cc1ccc(S(=O)(=O)O)cc1` the Potency was “inactive”.
With `O=C1NS(=O)(=O)c2ccccc21` the Potency was “inactive”.
In the case of `CCOc1ccc(NC(C)=O)cc1`, the Potency was “inactive”.
In the case of `CCCCNC(=O)NS(=O)(=O)c1ccc(C)cc1`, the Potency was “inactive”.
For `CCCc1cc(=O)[nH]c(=S)[nH]1`, the Potency was “inactive”.
With `CCN(CC)C(=O)c1cccc(C)c1` the Potency was “inactive”.
In the case of `CC/C(=C(\c1ccccc1)c1ccc(OCCN(C)C)cc1)c1ccccc1`, the Potency was 35 µM (active) [middle of 5 runs].
For `NS(=O)(=O)O`, the Potency was “inactive”.
In the case of `O=C(Nc1ncc([N+](=O)[O-])s1)c1cccs1`, the Potency was “inactive”.
With `CN(N=O)C(=O)N[C@@H]1[C@@H](O)[C@H](O)[C@@H](CO)O[C@@H]1O` the Potency was “inactive”.
With `CC(O)(P(=O)(O)O)P(=O)(O)O` the Potency was “inactive”.
For `C[C@](N)(Cc1ccc(O)c(O)c1)C(=O)O`, the Potency was “inactive”.
For `COc1cccc(O)c1O`, the Potency was “inactive”.
In the case of `CCCCCCCC(=O)OCC(COC(=O)CCCCCCC)OC(=O)CCCCCCC`, the Potency was “inactive”.
In the case of `Nc1c2c(nc3ccccc13)CCCC2`, the Potency was “inactive”.
For `CC(C)C(=O)Nc1ccc([N+](=O)[O-])c(C(F)(F)F)c1`, the Potency was “inactive”.
With `Cc1cn([C@H]2C=C[C@@H](CO)O2)c(=O)[nH]c1=O` the Potency was “inactive”.
With `CN1CCc2cccc3c2[C@H]1Cc1ccc(O)c(O)c1-3` the Potency was “inactive”.
With `CNNCc1ccc(C(=O)NC(C)C)cc1` the Potency was “inactive”.
In the case of `CN(C)CCOC(c1ccccc1)c1ccccc1`, the Potency was “inactive”.
In the case of `COc1ccc(CN(CCN(C)C)c2ccccn2)cc1`, the Potency was “inactive”.
With `O=C1c2c(O)cccc2Cc2cccc(O)c21` the Potency was “inactive”.
In the case of `O=C(O)c1ccccc1`, the Potency was “inactive”.
In the case of `C=CCc1ccc(O)c(OC)c1`, the Potency was “inactive”.
With `O=CC(=O)c1ccccc1` the Potency was “inactive”.
For `O=C1O[C@H]([C@@H](O)CO)C(O)=C1O`, the Potency was “inactive”.
For `CCOC(N)=O`, the Potency was “inactive”.
For `Cc1c(C(=O)O)c(O)cc2c1C(=O)c1c(O)c([C@@H]3O[C@H](CO)[C@@H](O)[C@H](O)[C@H]3O)c(O)c(O)c1C2=O`, the Potency was “inactive”.
For `O=C1OC2(c3ccccc31)c1cc(Br)c(O)c(Br)c1Oc1c2cc(Br)c(O)c1Br`, the Potency was 4.43 µM (active) and 7.11 µM (active) and 9.52 µM (active).
For `CN1CCC[C@H]1c1cccnc1`, the Potency was “inactive”.
With `Cc1cccc(C)c1` the Potency was “inactive”.
In the case of `F[B-](F)(F)F`, the Potency was “inactive”.
In the case of `CCCCC(CC)C(=O)O` (stereo not given), the Potency was “inactive”.
For `CC(C)NCC(O)c1ccc(O)c(O)c1` (stereo not given), the Potency was “inactive”.
With `O=c1[nH]cc(F)c(=O)[nH]1` the Potency was “inactive”.
In the case of `Cn1c(=O)c2c(ncn2C)n(C)c1=O`, the Potency was “inactive”.
With `NC(CO)(CO)CO` the Potency was “inactive”.
For `Nc1ccc2c(c1)CN1C(=O)c3ccccc3C1=N2`, the Potency was 10.4 µM (active).
In the case of `C=C(C)C(=O)OCC(C)O` (stereo not given), the Potency was “inactive”.
